Compound activity: PubChem BioAssay, National Center for Advancing Translational Sciences (NCATS)
In the library only some 4.7% were active in any assay of this set; here they are far more common.
ATXN2 expr inh: inhibitors of ATXN2 expression | HEK-293 ATXN2-luciferase reporter, luminescence, 24 h | hit rate 0.72% among 360,000 | Potency, µM (titrated, usually from 57 µM), inactives show at the highest dose activity change, negative = inhibition, most hits filed as inhibitors | AID 1745845; also: potency is read from the fitted curve at half-maximal effect; % is scaled to controls: 0 for no effect and ±100 for the full control effect; nearly all actives have a fitted effect of over 55% in size
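ATXN2-luciferase reporter cells (luciferase flanked by upstream and downstream ATXN2 gene portions) were treated 24 h at 37 °C with compounds at up to 57 uM. SteadyGlo luminescence gave expression; GF-AFC fluorescence gave viability.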
DRD3 agonist: activates the human D3 dopamine receptor | P35462 | hit rate 0.58% among 410,000 | D3R DiscoveRx beta-arrestin cells, luminescence, 90 min | max activation, %; in the data active = max activation above about 30%; also: 0% is about no effect
Target sequence (P35462 whole entry, looked up): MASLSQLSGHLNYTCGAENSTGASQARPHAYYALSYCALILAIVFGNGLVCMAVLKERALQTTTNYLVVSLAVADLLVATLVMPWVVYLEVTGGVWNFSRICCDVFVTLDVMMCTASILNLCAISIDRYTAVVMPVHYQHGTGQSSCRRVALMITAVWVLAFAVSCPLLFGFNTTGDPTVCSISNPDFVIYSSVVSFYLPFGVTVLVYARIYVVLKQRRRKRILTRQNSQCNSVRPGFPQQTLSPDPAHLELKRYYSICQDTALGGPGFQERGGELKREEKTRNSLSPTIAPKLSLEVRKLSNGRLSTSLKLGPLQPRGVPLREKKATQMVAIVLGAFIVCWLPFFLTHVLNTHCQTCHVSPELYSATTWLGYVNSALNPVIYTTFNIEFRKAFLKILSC
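Agonist mode: compounds and dopamine controls were applied to plated cells for 90 min at 37 degrees C after an overnight attachment at 1500 cells/well. Luminescent read-out followed 30 - 60 minutes at room temperature with DiscoveRx detection reagent.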
S2 tox: cell viability loss in ATXN counter-screen; hit rate 0.49% among 400,000; S2 cells (HEK-293 line with an ATXN2-luciferase reporter) viability, CellTiter-Fluor protease fluorescence, 24 h; Potency, µM (titrated, usually from 56.7 µM), most hits filed as cytotoxic; also: potency is read from the fitted curve at half-maximal effect; nearly all actives have a fitted effect of over 40% in size
HepG2 tox-1: HepG2 cytotoxicity, counter-screen for TGF-b inhibitors. HepG2 CAGA-GFP viability, ATP luminescence, 18 h. Potency, µM (top dose mostly 46.1 µM), without a hit: at the top dose activity change, negative = cytotoxicity, most hits filed as cytotoxic. hit rate 0.76% among 410,000. AID 588856; also: potency is read from the fitted curve at half-maximal effect
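HepG2 CAGA-GFP cells (1000/well, DMEM with 1% FBS) received compound, then TGF-beta at 500 pg/mL final, and were incubated 18 hours at 37 degrees C. Viability was read by CellTiter-Glo luminescence. Media-only wells were set as complete cell-killing and DMSO as no toxicity.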
TGFb inhibitor: TGF-b pathway inhibition; HepG2 CAGA-GFP TGF-b/SMAD3 reporter, GFP fluorescence, 18 h; TGF-beta stimulated, 500 pg/mL final; Potency, µM (titrated, usually from 46.1 µM), inactives show at the top dose activity, negative = inhibition, hits mostly inhibitors; hit rate 1.2% among 410,000; also: potency is read from the fitted curve at half-maximal effect; % is scaled to controls: 0 for no effect and ±100 for the full control effect; nearly all actives have a fitted effect of over 65% in size
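GFP signal (ex488/em500-530) from TGF-beta-stimulated HEPG2 CAGA-GFP cells, 500 pg/mL final, 18 h at 37 degrees C in DMEM plus 1% FBS, normalized to unstimulated and DMSO-stimulated controls.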
D3 antag: antagonists of human D3 dopamine receptor; P35462; D3R cells, DiscoveRx beta-arrestin luminescence, antagonist mode; active compounds read low; max response, negative = inhibition, %; hit rate 2.5% among 360,000; AID 652054; in the data active = max response below about -50%; inconclusive = no clear call, values can overlap the other calls; also: % is scaled to controls: 0 for no effect and ±100 for the full control effect
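Cells plated overnight at 1500 cells/well, then exposed to library compounds with dopamine controls for 90 minutes at 37 degrees C. DiscoveRx reagent added for 30–60 minutes at room temperature; luminescence read, quantitative HTS format.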
TGFb confirm: confirmation of TGF-b signaling inhibitors in HepG2 reporter cells; shares compounds with TGFb inhibitor; HepG2 CAGA-GFP TGF-b reporter, GFP fluorescence, 18 h; cells stimulated with TGF-beta, 500 pg/mL; Potency, µM (series often up to 46.1 µM), inactives show at the top dose activity, negative = inhibition, actives largely listed as inhibitors; hit rate 63% among 1,600; also: potency is read from the fitted curve at half-maximal effect; % is scaled to controls: 0 for no effect and ±100 for the full control effect; nearly all actives have a fitted effect of over 65% in size
HepG2 tox-2: toxic to HepG2 cells in TGF-b counterscreen; shares compounds with TGFb inhibitor; HepG2 CAGA-GFP viability, ATP luminescence, 18 h; cells stimulated with TGF-beta, 500 pg/mL; AID 720535; Potency, µM (series often up to 46.1 µM), inactives show at the highest dose activity, negative = cytotoxicity, hits mostly inhibitors; hit rate 27% among 1,600; also: potency is read from the fitted curve at half-maximal effect; % is scaled to controls: 0 for no effect and ±100 for the full control effect; nearly all actives have a fitted effect of over 70% in size
CCL64 TGFb inh: blocks TGF-b signaling in CCL64 reporter cells; shares compounds with TGFb inhibitor; CCL64 CAGA-GFP reporter, TGF-b stimulated, GFP fluorescence, 18 h; Potency, µM (highest dose often 46.1 µM), without a hit: top-dose activity, negative = inhibition, hits mostly inhibitors; hit rate 41% among 1,600; also: potency is read from the fitted curve at half-maximal effect; nearly all actives have a fitted effect of over 65% in size
TGFb COP inh: validation of TGF-b inhibitors in HepG2 COP promoter reporter; shares compounds with TGFb inhibitor; HepG2 COP-GFP TGF-b reporter, GFP fluorescence, 18 h; cells stimulated by added recombinant TGF-beta; Potency, µM (highest dose often 46.1 µM), without a hit: at the highest dose activity, negative = inhibition, hits mostly inhibitors; hit rate 3% among 1,600; AID 720537; also: potency is read from the fitted curve at half-maximal effect; nearly all actives have a fitted effect of over 70% in size
SKNSH spheroid: reduced viability of SK-N-SH 3D spheroids, orthogonal test; shares compounds with ATXN2 expr inh; SK-N-SH 3D spheroid viability, PI/Hoechst imaging, 72 h; Potency, µM (series often up to 30.7 µM), hits mostly inhibitors; hit rate 70% among 65; AID 1347135
SJGBM2 3D viab: lowers viability of SJ-GBM2 3D spheroids; shares compounds with ATXN2 expr inh; SJ-GBM2 3D spheroid viability, PI/Hoechst imaging, 72 h; Potency, µM (top dose mostly 30.7 µM), usual class: inhibitors; hit rate 80% among 65
Daoy spheroid: kills Daoy spheroids in orthogonal 3D test; shares compounds with ATXN2 expr inh; Daoy 3D spheroid viability, PI/Hoechst imaging, 72 h; Potency, µM (highest dose often 30.7 µM), usual class: inhibitors; hit rate 50% among 65
TC32 3D caspase: activates caspase in TC32 3D spheroids. shares compounds with ATXN2 expr inh. TC32 3D spheroids, caspase-3/7 fluorescence imaging, 24 h. Potency, µM (series often up to 30.7 µM), actives largely listed as inhibitors. hit rate 30% among 65. AID 1347138
TC32 3D tox: TC32 3D spheroid viability loss; Potency, µM (highest dose often 30.7 µM), usual class: inhibitors; hit rate 60% among 65; shares compounds with ATXN2 expr inh; TC32 3D spheroid viability, PI/Hoechst imaging, 72 h
MG63 spheroid: reduced viability of MG-63 (6-TG R) 3D spheroids, orthogonal test; AID 1347140; Potency, µM (series often up to 30.7 µM), most hits filed as inhibitors; MG-63 (6-TG R) 3D spheroid viability, PI/Hoechst imaging, 72 h; shares compounds with ATXN2 expr inh; hit rate 50% among 65
RD 3D tox: reduced viability of RD 3D spheroids, orthogonal test; shares compounds with ATXN2 expr inh; RD rhabdomyosarcoma 3D spheroid viability, PI/Hoechst imaging, 72 h; Potency, µM (series often up to 30.7 µM), actives largely listed as inhibitors; hit rate 50% among 65
* marks the source's active call; other numbers are inactive results; i = inactive; ? = inconclusive; . = no result given; ! = repeats disagree. Unless noted, calls follow the shape of the dose curve; as a rule, active = well fitted curve in the direction sought with a large enough effect; inconclusive = small, poorly fitted or top-dose-only effect, or another doubt; inactive = no such curve, though single readings can be large; an effect the other way counts as inactive or inconclusive.

SMILES | ATXN2 expr inh | DRD3 agonist | S2 tox | HepG2 tox-1 | TGFb inhibitor | D3 antag | TGFb confirm | HepG2 tox-2 | CCL64 TGFb inh | TGFb COP inh | others
CC(=O)Nc1ccc(CC(=O)N2CCN(Cc3ccccc3)CC2)cc1 | -2% | -12 | i | 9% | 1% | -17 | . | . | . | .
OC[C@@H](O)[C@H]1O[C@@H]2O[C@@H](C(Cl)(Cl)Cl)O[C@@H]2[C@H]1O | . | -7 | . | . | . | . | . | . | . | .
O=C1NC(=O)N(Cc2ccc(F)cc2)C(=O)/C1=C\C=C\c1ccco1 | ? | 6 | ? | -49% | ? | -11 | . | . | . | .
COC(=O)C1=CCCN(C)C1 | 41% | 7 | i | 6% | 7% | -13 | . | . | . | . | SKNSH spheroid=13µM*;SJGBM2 3D viab=?;Daoy spheroid=i;TC32 3D caspase=?;TC32 3D tox=4.1µM*;MG63 spheroid=i;RD 3D tox=i
Cc1ccc(Cn2c(=O)n(CCCCC(=O)NCc3ccccc3Cl)c(=O)c3ccccc32)cc1 | ? | 1 | ? | 2% | -17% | . | . | . | . | .
COC1CC(C)C(OC)c2cc(O)cc(c2O)NC(=O)C(C)=CC=CC(C)C(OC(N)=O)C(C)=CC(C)C1OC (stereo not given) | 3.8µM* | 0 | ? | 1% | 7.1µM* | -8 | 0.52µM* | 5.2µM* | 4.1µM* | 22%
Cc1c(C(=O)NCc2nccs2)cnn1-c1ncc2c(n1)-c1ccccc1CC2 | . | . | i | . | . | . | . | . | . | .
O=C1NCN(c2ccccc2)C12CCN(C(c1ccccc1)c1nnnn1C1CCCC1)CC2 (stereo not given) | -24% | -15 | ? | -2% | 11µM* | -9 | ? | 2% | 21µM* | 3%
COc1ccc(C(c2nnnn2C2CCCCC2)N2CCC3(CC2)C(=O)NCN3c2ccccc2)cc1 (stereo not given) | ? | -11 | ? | -44% | ? | 0 | ? | -21% | 18µM* | -4%
Nc1nc(F)nc2c1ncn2[C@@H]1O[C@H](CO)[C@@H](O)[C@@H]1O | 1.7µM*! | -10 | i | -38% | 0.5µM* | 5 | 0.46µM* | 0.46µM* | -33% | 42% | SKNSH spheroid=0.46µM*;SJGBM2 3D viab=0.29µM*;Daoy spheroid=0.36µM*;TC32 3D caspase=3.6µM*;TC32 3D tox=2µM*;MG63 spheroid=0.2µM*;RD 3D tox=1.4µM*
CC(O)=C(C#N)C(=O)Nc1cc(Br)ccc1Br | 8% | . | . | . | . | . | . | . | . | .
CCCCn1c(N)c(N(CCOC)C(=O)CCCn2c(=O)oc3ccccc32)c(=O)[nH]c1=O | -10% | 8 | i | -18% | -8% | 8 | . | . | . | .
CCc1ccc(CN2CCN(Cc3ccc(SC)cc3)CC2)cc1 | -35% | -19 | ? | -91% | ? | ? | . | . | . | .
O=c1[nH]c2ccccc2n1C1CCN(C(c2cccc3ccccc23)c2nnnn2Cc2ccccc2)CC1 (stereo not given) | ? | 9 | ? | -23% | 16µM* | 27 | 6.5µM* | -7% | ? | 2%
Cc1ccc(-c2cc(-c3ccc(C)cc3)[n+](-c3ccccc3)c(-c3ccc(C)cc3)c2)cc1 | ? | -24 | . | -69% | 1.3µM* | -25 | 1.5µM* | 9.2µM* | 1.6µM* | -75%
CCN(CC)/[N+]([O-])=N/O | . | 3 | i | . | . | . | . | . | . | .
CN[C@H]1C[C@@H](N)[C@H](O)[C@@H](O[C@@H]2O[C@H](CO)[C@H](O)[C@@H]3OC4(O[C@H]23)O[C@H](C(N)CO)[C@H](O)[C@H](O)[C@H]4O)[C@@H]1O (stereo not given in full) | . | -3 | i | . | . | . | . | . | . | .
Cc1c(C=O)c2ccccc2n1Cc1ccc(F)cc1 | -10% | -7 | i | -31% | 5.6µM* | 1 | 1.3µM* | 1.6µM* | 10% | -4%
O=C(Nc1ccc2oc(-c3cccnc3)nc2c1)c1ccc(-c2cccc(Cl)c2)o1 | . | -1 | . | 5% | ? | . | . | . | . | .
O=C1NC2C(O)C(O)C(O)C(O)C2c2cc3c(c(O)c21)OCO3 (stereo not given) | 0% | 0 | ? | 4% | 0.13µM* | 6 | 0.065µM* | ? | 0.18µM* | 0%
